Data published in PubChem BioAssay (Tox21).
Records with an inconclusive call do not appear. Calls of active or inactive are those of the source. Calls come from the whole dose curve; as a rule, active = well fitted inhibition curve with a large enough effect in the repeat runs; inconclusive = weak or mixed curves; inactive = flat fitted curve, though single readings scatter.

Test: qHTS assay to identify small molecule HDAC inhibitors (AID 1259364); note: nearly all actives have a fitted effect of over 45% in size; for activity change, negative = inhibition: top concentration of the series differs between compounds
Details: HCT-116 HDAC-Glo I/II luminescence, 2 h; series mostly up to 92.4 µM; activity change, negative = inhibition: at the top concentration
Text: U.S. Tox21 Program National Center for Advancing Translational Sciences [NCATS] NIH Chemical Genomics Center [NCGC] U.S. Environmental Protection Agency [EPA] National Institutes of Environmental Health Sciences [NIEHS] National Toxicology Program [NTP] U.S. Food and Drug Administration [FDA] Tox21 Assay Overview: Histone deacetylases (HDACs) are a group of epigenetic enzymes that regulate gene expression by histone deacetylation. HDACs are capable of introducing epigenetic modifications and such aberrations contribute to the onset and progression of several human diseases, thus making HDACs a popular therapeutic target. For identifying endogenous class I/II HDAC inhibitors a homogenous, luminogenic HDAC I/II cell based assay was used to measure the relative activity of class I and II HDACs from cells. Wild type HCT-116 cells were used to screen Tox21 libraries for identifying class I/II HDAC inhibitors.
Tox21 Assay Protocol Summary: HCT-116 cells were dispensed at 1,500 per well in 5uL of culture medium into white solid bottom 1536-well plates (Greiner Bio-One, Monroe, NC) using a Multidrop Combi (Thermo Scientific, Waltham, MA) dispenser. The assay plates were incubated at 37 C and 5% CO2 for an overnight, and then 23nL of compounds dissolved in DMSO and positive control were transferred using a Pintool station (Wako, San Diego, CA). The assay plates were incubated at 37C and 5% CO2 for 2hr. After compound treatment, 4uL of HDAC-Glo reagent (Promega Corporation, Madison, WI) was added to each well of the assay plates using Flying Reagent Dispenser (FRD, Aurora Discovery, San Diego, CA) and incubated the assay plates at room temperature for 30min. The luminescence signal was quantified using a ViewLux plate reader (Perkin Elmer, Shelton, CT).
% is set by controls: 0 for no effect and ±100 for the full control effect; potency is the fitted concentration of half-maximal effect.

Compound | activity change, negative = inhibition | Potency
O=C(O)c1ccccc1Cl | 0.561% (inactive) | –
Cc1ccc(C(=O)Oc2ccc(C(O)CNC(C)(C)C)cc2OC(=O)c2ccc(C)cc2)cc1 (stereo not given) | -0.425% [at 42.5 µM] (inactive) | –
COC(C)(C)CCO | 4.51% (inactive) | –
CC(CC=O)c1ccccc1 (stereo not given) | -1.51% (inactive) | –
Cc1c(N)cccc1[N+](=O)[O-] | 0.554% (inactive) | –
COc1cccc(N(C)C(=S)Oc2ccc3c(c2)CCCC3)n1 | -6.91% [at 42.5 µM] (inactive) | –
CN(C)CCN(Cc1ccccc1)c1ccccn1 | -7.78% [at 42.5 µM] (inactive) | –
Cc1cc(N)c2cc(NC(=O)Nc3ccc4nc(C)cc(N)c4c3)ccc2n1 | -2.2% [at 42.5 µM] (inactive) | –
Cc1cccc(Nc2ccccc2)c1 | -25.1% (inactive) | –
CCOc1ccc(N)c([N+](=O)[O-])c1 | -11.9% (inactive) | –
CC(=O)NO | -7.53% [at 42.5 µM] (inactive) | –
CN1C[C@H]2c3ccccc3Oc3ccc(Cl)cc3[C@@H]2C1 | 1.07% [at 42.5 µM] (inactive) | –
C[N+](C)(C)CCOC(=O)CCC(=O)OCC[N+](C)(C)C | 5.15% [at 42.5 µM] (inactive) | –
CNCCCCOc1ccccc1Cc1ccccc1 | -1.1% [at 42.5 µM] (inactive) | –
OC(CN1CCC(Cc2ccc(F)cc2)CC1)c1ccc(Cl)cc1 (stereo not given) | 1.28% [at 42.5 µM] (inactive) | –
C1CCCNCCC1 | 0.0537% (inactive) | –
O=CC1CC=CCC1 (stereo not given) | 6.17% (inactive) | –
CCn1cc(C(=O)O)c(=O)c2cnc(N3CCNCC3)nc21 | 2.47% [at 42.5 µM] (inactive) | –
C=C1C(=C/C=C2\CCC[C@]3(C)[C@@H]([C@H](C)/C=C/[C@@H](O)C4CC4)CC[C@@H]23)C[C@@H](O)C[C@@H]1O | -2.73% [at 42.5 µM] (inactive) | –
C[N+]1(CC2COC(c3ccccc3)(C3CCCCC3)O2)CCCCC1 (stereo not given) | -0.0373% [at 42.5 µM] (inactive) | –

Compound | activity change, negative = inhibition | Potency
C/C=C(/C(=C/C)c1ccc(OC(C)=O)cc1)c1ccc(OC(C)=O)cc1 | 1.55% [at 42.5 µM] (inactive) | –
N=c1ccn2c(n1)O[C@H]1[C@H](O)[C@@H](CO)O[C@H]12 | -6.25% (inactive) | –
CN1CCC(N(Cc2cccs2)c2ccccc2)CC1 | -1.22% [at 42.5 µM] (inactive) | –
Nc1ccc(N)c2c1C(=O)c1ccccc1C2=O | – | 21.7 µM (active)
CC(=O)c1ccc2c(c1)N(CCCN1CCC(CCO)CC1)c1ccccc1S2 | -26.3% [at 42.5 µM] (inactive) | –
CCCCC/C=C\C/C=C\CCCCCCCC(=O)NC(C)c1ccccc1 (stereo not given) | -8.76% [at 42.5 µM] (inactive) | –
NC(=O)C(c1ccccc1)(c1ccccc1)[C@@H]1CCN(CCc2ccc3c(c2)CCO3)C1 | -0.204% [at 42.5 µM] (inactive) | –
CCOCC(O)COc1ccc(NC(=O)CC[S+](C)C)cc1 (stereo not given) | -3.11% [at 42.5 µM] (inactive) | –
OC(C#CCN1CCCC1)(c1ccccc1)c1ccccc1 | 10.3% [at 42.5 µM] (inactive) | –
Nc1ccc([N+](=O)[O-])c(C(F)(F)F)c1 | 3.89% [at 42.5 µM] (inactive) | –
CN(C)CCOC(c1ccccc1)c1ccc(Br)cc1 (stereo not given) | 0.413% [at 42.5 µM] (inactive) | –
CCCCCCCCCCCCN1CCCCCC1=O | 5.2% (inactive) | –
Cc1[nH]c(C)c(Cl)c(=O)c1Cl | 7.15% [at 19 µM] (inactive) | –
CC(C)(O)c1ccc(CNC(=O)c2cccnc2Oc2ccc(F)cc2)cc1 | 0.0646% (inactive) | –
Cc1cccc(C)c1OCC(=O)N[C@@H](Cc1ccccc1)[C@@H](O)C[C@H](Cc1ccccc1)NC(=O)[C@H](C(C)C)N1CCCNC1=O | 2.36% [at 42.5 µM] (inactive) | –
C/C=C/C(=O)CC | -0.325% [at 19 µM] (inactive) | –
CCCCc1nc2cccnc2n1Cc1ccc(-c2ccccc2-c2nnn[nH]2)cc1 | 1.9% (inactive) | –
O=C1[C@H]2CCCC[C@H]2C(=O)N1CCCCN1CCN(c2nsc3ccccc23)CC1 | -1.65% [at 42.5 µM] (inactive) | –
Nc1cccc(S(=O)(=O)c2cccc(N)c2)c1 | 20.8% (inactive) | –
CC(C)O.CC(C)O.CCOC(=O)/C=C(\C)O.CCOC(=O)/C=C(\C)O.[Ti] | 7.33% (inactive) | –
